# Source: PubChem BioAssay (National Center for Advancing Translational Sciences (NCATS))
# This excerpt belongs to a sample that is enriched for hits.
# ClpP mod: qHTS Assay for Activators of ClpP | ATP-dependent Clp protease proteolytic subunit (Bacillus subtilis (strain 168)), P80244 | purified B. subtilis ClpP, FRET peptide cleavage, 20 min | Potency, µM (doses to about 57.5 µM), inactives show at the top dose activity change, negative = active | hit rate 1.9% among 340,000; active means well fitted falling curve with a large enough effect; inconclusive means small, poorly fitted or top-dose-only effect; inactive means no such curve, though single readings can be large or run the other way; further: the source files actives as falling curves though it sought activators and does not explain the sign; nearly all actives have a fitted effect of over 65% in size
# Target sequence (P80244 whole entry, looked up): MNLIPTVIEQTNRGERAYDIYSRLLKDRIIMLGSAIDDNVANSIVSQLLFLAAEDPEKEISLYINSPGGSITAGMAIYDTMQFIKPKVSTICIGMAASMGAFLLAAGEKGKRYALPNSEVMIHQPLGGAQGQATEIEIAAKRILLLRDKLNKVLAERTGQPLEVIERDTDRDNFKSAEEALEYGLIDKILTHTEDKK
#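 FRET quenching reversal measured ClpP activation: 10 microg/mL B. subtilis ClpP at pH 8 with the FRET-FV decapeptide, read at 430 nm after 320 nm excitation. The 20-min minus 0-min signal was scaled between DMSO/no-enzyme wells and ADEP (5.8 microM final).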
# MmCpn inh: Inhibitors of TCP-1 ring complex (TRiC) of Methanococcus maripaludis (MmCpn): qHTS. Potency, µM (series often up to 76.9 µM), without a hit: at the top dose activity, negative = inhibition, actives largely listed as inhibitors. purified Mm-Cpn ATPase, ADP Transcreener TR-FRET. hit rate 0.031% among 330,000; further: on the % scale 0 is the no-effect control and ±100 the full control effect; nearly all actives have a fitted effect of over 80% in size
#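 Reaction buffer contained 30 mM Tris pH 7.4, 100 mM KCl, 5 mM MgCl2 and 1 mM DTT. Mm-CPN (25 nM final) hydrolysed 10 uM ATP over 30 min at 37°C; ADP was read by HTRF.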
# p53 reactivator: qHTS assay for re-activators of p53 using a Luc reporter | H1299 p53-A138V BP100-luciferase reporter, luminescence, 24 h | Potency, µM (highest dose often 92.2 µM), for the others: at the highest dose activity change, positive = activation, usual class: activators | hit rate 0.063% among 320,000; further: % of control where 0% means no effect; nearly all actives have a fitted effect of over 45% in size
#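 p53-null H1299 cells stably carrying temperature-sensitive p53-A138V and a BP100-luciferase reporter were pinned with compounds (4-point, 1:5 series) and held 24 hrs at 37 deg C. Luminescence was read 10 min after detection reagent.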
# Eya2 inh: qHTS Assay for Inhibitors of the Phosphatase Activity of Eya2. recombinant Eya2, OMFP fluorescence dephosphorylation (OMFP is methylfluorescein phosphate). Potency, µM (highest dose often 76.9 µM), inactives show at the top dose activity, negative = inhibition, most hits filed as inhibitors. hit rate 0.006% among 330,000; further: on the % scale 0 is the no-effect control and ±100 the full control effect
#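 Eya2 protein (added as 0.2 uM solution) was preincubated with compound for 10 min at ambient temperature in 50 mM HEPES pH 7.5, 50 mM NaCl, 5 uM MgCl2, 0.05% BSA, 1 mM DTT. OMFP (added at 50 uM) then reacted 10 min; fluorescence read at 485/525 nm.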
# Integrin act MD: qHTS for Activators of Integrin-Mediated Alleviation for Muscular Dystrophy; alpha7betagal myoblasts, beta-gal FDG fluorescence, 48 h; Potency, µM (highest dose often 38.3 µM), without a hit: at the top dose activation, actives largely listed as activators; hit rate 0.064% among 350,000;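 further: 100% = response of the positive control SU9516; nearly all actives have a fitted effect of over 60% in size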
#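 Alpha7betagal+/- myoblasts (passage 13) were plated 16-24 hr, then exposed to compounds (1:260 dilution of DMSO stock) for 48 hours at 37C. After MPER lysis, β-galactosidase reporter activity was read as FDG fluorescence (ex 480/em 540) after 30 minutes.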
# USP2a block: qHTS Assay for Inhibitors of Ubiquitin-specific Protease USP2a Using CHOP2 as the Reporter. Ubiquitin carboxyl-terminal hydrolase 2 (Homo sapiens), O75604. USP2 core, Ub-CHOP2 coupled fluorogenic reporter, 485/531. Potency, µM (titrated, usually from 38.3 µM), without a hit: top-dose activity change, negative = inhibition, usual class: inhibitors. hit rate 0.01% among 330,000;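 further: plate controls were DMSO wells for no effect and full inhibition by NEM control for full effect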
#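 Deubiquitinase activity read as fluorescence (485/531 nm) after Ub-CHOP2 cleavage activates the enterokinase reporter on its substrate; USP2 core 10nM, Ub-CHOP2 and substrate 25nM each, 30min compound preincubation then 60min RT; data normalized to NEM, curves fitted.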
# Numbers without * were called inactive; ? = inconclusive; · = no result given; [ ] = another dose, or the depositor's remark. Unless noted, the call rests on the fitted dose curve; in most records, active means well fitted curve in the direction sought with a large enough effect; inconclusive means small, poorly fitted or top-dose-only effect, or another doubt; inactive means no such curve, though single readings can be large; an effect the other way counts as inactive or inconclusive. Potency means the concentration at half of the fitted maximal effect.
SMILES,ClpP mod,MmCpn inh,p53 reactivator,Eya2 inh,Integrin act MD,USP2a block
CC1(C)CC(=O)c2cc(OCC(=O)N3CCCCCC3)ccc2O1,28µM*,0%,?,10%,-16%,1%
O=c1oc2ccccc2cc1-c1cn2ccccc2n1,·,-11%,-7%,6%,0%,10%
COc1cccc(Cn2c(N)c(C#N)c3nc4ccccc4nc32)c1OC,13µM*,-3%,-3%,4%,-45%,1%
Cc1cccc(-c2cc3nc4c(c(N5CCOCC5)n3n2)CCCC4)c1,?,0%,?,-7%,-6%,-10%
Cc1ccc2c(CC(=O)N(Cc3ccc(Cl)cc3)Cc3ccco3)coc2c1,-7%,·,·,·,·,·
Cc1cccc(NC(=O)c2ccc(-c3nc(CSc4ccccc4)c(C)o3)cc2)c1C,-2%,·,·,·,·,·
COc1ccc(CC(=O)Nc2cccc(-c3cn4ccccc4n3)c2)cc1,20µM*,1%,15%,-11%,3%,1%
CCOc1ccc(CCNC(=O)c2sc3ncccc3c2-n2c(C)ccc2C)cc1,1%,·,·,·,·,·
O=C1NC(c2ccc(O)cc2)Nc2ccccc21 (centres undefined),?,-2%,·,-16%,-22%,0%
O=C(Nc1ccccc1F)N(CCCN1CCOCC1)Cc1cc2cc3c(cc2[nH]c1=O)OCCO3,20µM*,0%,0%,0%,10%,-2%
CN1CCN(CCCNC(=O)c2cn(C3CCCCC3)c(=O)c3c2c2ccccc2n3C)CC1,?,-1%,2%,-18%,-41%,-1%
Fc1ccc(/C=C/c2ccc3ccccc3n2)cc1,-20%,·,·,·,·,·
CC(C)(C)c1nnc(NC(=O)C2CCN(C(=O)c3ccccc3)CC2)s1,1%,·,·,·,·,·
CN(C)c1ccc(N=Cc2nc(-c3ccccc3)oc2O)cc1,22µM*,-2%,5%,8%,-10%,?
CNc1oc(-c2ccccc2Cl)nc1C#N,?,-5%,1%,8%,-7%,2%
COc1ccccc1NC(=O)CCCNC(=O)Cn1cnc2sc(C)c(C)c2c1=O,28µM*,-1%,0%,7%,-16%,1%
O=C(C[n+]1cc(Br)cc(Br)c1)c1ccc(I)cc1,1%,·,·,·,·,·
COC(=O)c1c(-c2ccc(OC)cc2)sc2ccc(-c3ccc4c(c3)OCO4)cc12,?,-5%,-5%,0%,-5%,3%
COCCCNC(=O)CCCn1c(=O)c2cccn2c2cccnc21,5%,·,·,·,·,·
CCc1ccc2[nH]c(=O)c(CN(CCCN3CCOCC3)C(=O)Nc3ccccc3)cc2c1,-7%,0%,4%,-3%,0%,5%
Cc1cccc2nc(-c3cccc(NC(=O)Cc4ccccc4)c3)cn12,28µM*,0%,21%,-4%,-18%,0%
Cc1cc(C)c(C)c(S(=O)(=O)N2CCC(C(=O)NNC(=O)c3ccccc3O)CC2)c1C,28µM*,1%,-2%,26%,-11%,0%
NC1=NC(=O)/C(=C\c2ccc(-c3ccccc3[N+](=O)[O-])o2)S1,-2%,·,·,·,·,·
Cc1cc(NC(=O)C2CCN(S(=O)(=O)c3cccs3)CC2)no1,0%,0%,-9%,5%,5%,0%
Cc1cccc(-c2noc(-c3cc(C(C)C)[nH]n3)n2)c1,-2%,·,·,·,·,·
SMILES,ClpP mod,MmCpn inh,p53 reactivator,Eya2 inh,Integrin act MD,USP2a block
CCOC(=O)C1=C(CN(CC)Cc2ccccc2)NC(=O)NC1c1ccc(OC(C)C)cc1 (centres undefined),-1%,·,·,·,·,·
O=C(Nc1ccc2oc(=O)ccc2c1)c1ccco1,28µM*,-2%,8%,11%,1%,2%
CCN1CCN(c2cc(-c3ccccc3)nc3cc(-c4cccc(F)c4)nn23)CC1,25µM*,-8%,-6%,-20%,-53%,3%
COc1ccc(Nc2oc(-c3cccs3)nc2C#N)cc1,14µM*,-8%,7%,-16%,17%[1.53 µM],-1%
COc1ccc(CCNC(=O)c2ccc(Cn3c(SCc4ccccc4)nc4cccnc43)cc2)cc1,32µM*,·,·,·,·,·
COC(=O)C1=C(C)N(C)C(C)=C(C(=O)OC)C1c1ccsc1,52%,-1%,-8%,27%,41%,0%
CCN(Cc1ccccc1)C(=O)CN(c1ccc(OC)cc1)S(=O)(=O)c1c(C)nn(C)c1C,0%,·,·,·,·,·
Cc1ccc(C2=C(CC(=O)O)C(=O)CC2)cc1,1%,0%,-1%,-9%,4.5µM*,4%
CCN(CC)S(=O)(=O)c1cc(C(=O)OCC(=O)Nc2ccc(-c3nc4ccc(C)cc4s3)cc2)ccc1F,18µM*,-17%,?,10%,-6%,4%
COc1ccccc1NC(C)C(=O)c1c(C)[nH]c2ccccc12 (centres undefined),0%,·,·,·,·,·
COc1ccc(CCNC(=O)c2ccc(Cn3c(=O)c4ccccc4n(Cc4cccc(F)c4)c3=O)cc2)cc1OC,35µM*,·,·,·,·,·
Cc1nc(Nc2ccc(S(=O)(=O)N3CCCCC3C)cc2)c2nnn(Cc3ccccc3)c2n1 (centres undefined),32µM*,0%,-2%,5%,-30%,3%
Cc1ccc(-c2cc(C(=O)NCc3ccccn3)c3ccccc3n2)cc1C,32µM*,-4%,?,0%,13%,-1%
